Nrf2 block: blocks Nrf2 signaling | actives 2.1% (n = 360,000) | Potency, µM (series often up to 46 µM), inactives show top-dose activity change, negative = inhibition, hits mostly inhibitors | A549 ARE-Fluc reporter, luciferase luminescence, 18-24 h | AID 504444; note: potency is the fitted concentration of half-maximal effect; % is set by controls: 0 for no effect and ±100 for the full control effect; nearly all actives have a fitted effect of over 60% in size
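Concentration-response testing used A549 ARE_Fluc cells at 5000 cells/well. Following an 18-24 h compound incubation, viability was read by fluorescence (Ex 405/Em 525) and luciferase output by luminescence.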
A549 viability: kills or reduces viability of A549 cells in Nrf2 counter-screen | A549 ARE-Fluc cells, CellTiter-Fluor viability, 18-24 h | Potency, µM (top dose mostly 46 µM), for inactives: at the highest dose activity change, negative = cytotoxicity, most hits filed as inhibitors | actives 0.16% (n = 390,000); note: potency is the fitted concentration of half-maximal effect; % is set by controls: 0 for no effect and ±100 for the full control effect
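A549 ARE-Fluc cells in 5% FBS OPTI-MEM, 5000 cells/well, rested 2 h then exposed to compounds in concentration-response for 18-24 h at 37 °C. Viability by CellTiter-Fluor fluorescence (Ex 405/Em 525) after 30 min; luciferase luminescence (BugLite, 15 min, RT) read afterwards.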
Giardia killer: Giardia lamblia killing. Giardia lamblia trophozoite viability. activity change, % at 7.66 µM, hits read low. actives 0.15% (n = 340,000). AID 540267; in the data active = activity change below about -80%; inconclusive = between about -30% and that limit;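 note: parasites exposed to compound for two days anaerobically before the ATP read; % is set by controls: 0 for no effect and ±100 for the full control effect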
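Each well holds 100 Giardia trophozoites and compound. After two days (48 hrs) at 37 deg C in anaerobic conditions, ATP is quantified by luminescence.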
Anesthetic bind: candidate novel general anesthetic via apoferritin binding. P02791. apoferritin/1-aminoanthracene competitive binding, fluorescence. Potency, µM (series often up to 77.5 µM), for inactives: at the highest dose activity change, negative = displacement, most hits filed as inhibitors. actives 0.074% (n = 350,000). AID 485281; note: potency is the fitted concentration of half-maximal effect; % is set by controls: 0 for no effect and ±100 for the full control effect; nearly all actives have a fitted effect of over 20% in size
Target sequence (P02791 2-175 limits assumed): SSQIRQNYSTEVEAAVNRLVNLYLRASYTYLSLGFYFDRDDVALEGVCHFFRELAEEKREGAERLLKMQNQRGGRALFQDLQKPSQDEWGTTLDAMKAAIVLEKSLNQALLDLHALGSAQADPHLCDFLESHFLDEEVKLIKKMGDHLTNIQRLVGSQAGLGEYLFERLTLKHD
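10 uM apoferritin + 50% sat. 1-AMA, PBS; cpd 10 min RT; Ex380/Em535 endpoint; normalized to free probe vs complex; 4-param Hill fit; propofol titration as pos. ctrl.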
IDH1 R132H inh: inhibitors of human mutant IDH1 R132H | IDH1-R132H enzyme, NADPH consumption, diaphorase/resazurin fluorescence | Potency, µM (series often up to 76.6 µM), for the others: at the highest dose activity change, negative = inhibition, usual class: inhibitors | O75874 | actives 0.093% (n = 390,000); note: potency is the fitted concentration of half-maximal effect; % is set by controls: 0 for no effect and ±100 for the full control effect; nearly all actives have a fitted effect of over 65% in size
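IDH1-R132H (0.5 ug/mL dispensed) in pH 7.5 Tris buffer was preincubated 30 min with compound, then given a substrate mix of 0.016 mM NADPH and 2 mM alpha-KG for 80 min at room temperature; remaining NADPH was read by diaphorase/resazurin fluorescence.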
Nrf2 ARE act: activates Nrf2 signaling; AREc32 ARE-luciferase reporter (MCF7-derived line), luminescence, 24 h; Potency, µM (titrated, usually from 46.1 µM), inactives show at the top dose activation, hits mostly activators; actives 0.31% (n = 410,000); note: potency is the fitted concentration of half-maximal effect; % of control where 0% means no effect; nearly all actives have a fitted effect of over 65% in size
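AREc32_Fluc, 1000 cells/well, OPTI-MEM + 5% FBS, o/n 37 deg C 5% CO2; 23 nL cpd by pin tool, 24 hr; Steady-Glo 30 min RT, luminescence.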
* hit, by the source's call; i = inactive; ? = inconclusive; nt = no result shown; ! = repeats disagree; [ ] = another dose, or the depositor's remark. Rows were chosen to be rich in hits. Some 2.3% of all compounds tested hit in one or more screens of this group. Unless noted, calls come from the whole dose curve; as a rule, active = well fitted curve in the direction sought with a large enough effect; inconclusive = small, poorly fitted or top-dose-only effect, or another doubt; inactive = no such curve, though single readings can be large; an effect the other way counts as inactive or inconclusive.

SMILES	Nrf2 block	A549 viability	Giardia killer	Anesthetic bind	IDH1 R132H inh	Nrf2 ARE act
OC[C@H]1O[C@@H](n2cnc3cc(Cl)c(Cl)cc32)[C@H](O)[C@H]1O	nt	nt	nt	6.2%	nt	nt
CC(C)n1c(=O)c(C=Nc2cccc([N+](=O)[O-])c2)c(O)n(CCc2ccccc2)c1=O	-16.2%	-18.8%	0.1	-14.0%	0.8%	11.2µM*
OC12C3C4CC5C6C4C1C6C(C53)N2CCc1cccc(F)c1 (configuration not stated)	nt	nt	nt	-8.4%	nt	nt
CSc1ccc(CN2CCN(C(=O)COc3ccc(C)cc3)CC2)cc1	20.6µM*!	-0.1%	-17.2	-11.7%	-0.1%	2.6%
O=C(c1ccc2c(c1)OCO2)N1CCC2(CC1)OCCO2	11.2%	16.2%	2.1	0.8%	0.6%	0.0%
Fc1ccc(C(OCCN2CCN(CCCc3ccccc3)CC2)c2ccc(F)cc2)cc1	23.1µM*	?	11.1	-2.3%[29.3 µM]	nt	-3.4%
C=C1C([C@@H](O)C[C@H](C)C2O[C@@]3(CCCCO3)CC[C@H]2C)OC2CC[C@@]3(CC[C@@H](/C=C/[C@@H](C)C4CC(C)=C[C@]5(O4)O[C@H](C[C@@](C)(O)C(=O)O)CCC5O)O3)OC2[C@@H]1O (some centres not stated)	nt	nt	nt	4.7%	nt	nt
Nc1ccc2ccc3cccc[n+]3c2c1	13µM*	?	?	i	10.1%	4.4%
O=C(CSc1nc(-c2cccs2)nc2cc(=O)[nH]n12)Nc1ccc(F)cc1	12.1%	-6.2%	nt	-6.5%	-9.8%	?
COc1cc(C2c3cc4c(c(O)c3CC3COC(=O)C32)OCO4)cc(OC)c1O (configuration not stated)	?	-1.3%	?	nt	nt	nt
Cc1ccccc1C(=O)Nc1ccc(C(=O)OCc2cc(=O)n3nc(C4CC4)sc3n2)cc1	nt	-20.3%	nt	-12.0%	46.5%	-0.7%
CCOc1cccc(CC(=O)NCc2ccc3c(c2)CCN3C(=O)c2cccc(C)c2)c1OCC	20.6µM*	-21.7%	nt	51.2%	5.7%	-0.4%
Cc1ccc(-c2cc(-c3ccc(C)cc3)[n+](-c3ccc(C(=O)[O-])cc3)c(-c3ccc(C)cc3)c2)cc1	21.1%	3.2%	-23.3	nt	-5.7%	-0.2%
CC(C)c1cc2c(c(O)c1O)[C@]1(C(=O)O)CCCC(C)(C)C1CC2 (some centres not stated)	nt	nt	nt	-20.3%	nt	nt
Cc1ccc(OCC(=O)N2CCN(CCc3ccncc3)CC2)cc1	?	3.6%	nt	10.7%	3.8%	-0.3%
Nc1nc(F)nc2c1ncn2[C@@H]1O[C@H](CO)[C@@H](O)[C@H]1O	0.92µM*	?	5.2	nt	6.2%	-2.1%
CC(C)n1c(=O)c(C=Nc2ccc(S(N)(=O)=O)cc2)c(O)n(Cc2ccco2)c1=O	-12.5%	0.2%	-0.8	-7.2%	-3.5%	2.5%
Cn1nc(-c2ccc(OCC(=O)N3CCN(Cc4ccccc4)CC3)cc2)c2ccccc2c1=O	18.4µM*	?	20.9	1.4%	0.8%	3.4%
Cn1c(=O)oc2cc(S(=O)(=O)N3CCCC(C(=O)N4CCN(c5cccc(Cl)c5)CC4)C3)ccc21 (configuration not stated)	18.4µM*	-0.2%	nt	-7.2%	14.3%	-1.1%
O=C(C1CCCN(S(=O)(=O)c2cccc3nsnc23)C1)N1CCN(c2cccc(Cl)c2)CC1 (configuration not stated)	20.6µM*	-15.5%	nt	-5.3%	-5.3%	-0.5%
O=C(c1ccc(N2CCCCCC2)c([N+](=O)[O-])c1)N1CCC2(CC1)OCCO2	23.1µM*	?	20.5	-12.9%	3.7%	-0.5%
COC1=CC(=O)[C@]2(C=C1OC)OC[C@@H]1Oc3c(ccc4c3C=CC(C)(C)O4)C(=O)[C@@H]12	0.651µM*	-10.0%	-15.7	nt	-4.3%[38.3 µM]	5.7%
C[C@@H]1O[C@H](O[C@@H]2CC[C@@]3(C=O)[C@H]4CC[C@@]5(C)[C@@H](C6=CC(=O)OC6)CC[C@@]5(O)[C@@H]4CC[C@]3(O)C2)C[C@H](O)[C@@H]1O	nt	nt	nt	35.3%[29.3 µM]	nt	nt
N[C@]1(C(=O)O)CC[C@@H](C(=O)O)C1 (racemic)	nt	nt	nt	-20.2%	nt	nt
